# Screening data as filed in PubChem.
# TbPYK inhibitor = inhibitors of Trypanosoma brucei pyruvate kinase; Potency, µM (top dose mostly 76.8 µM), without a hit: at the highest dose activity, negative = inhibition, actives largely listed as inhibitors; AID 624173; TbPYK enzyme, Kinase-Glo Plus ATP luminescence, 45 min; 0.12% of 410,000 active; also: nearly all actives have a fitted effect of over 50% in size
#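 Luminescence from Kinase-Glo Plus, added after a 45-minute room-temperature reaction, served as the end-point read-out. The enzyme and substrate were preincubated with compound before ADP (130 uM final) initiated turnover. Concentration-effect curves came from normalized qHTS data.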
# LmPK inh = LmPK (Leishmania mexicana) enzyme inhibition; Q27686; purified LmPK, Kinase-Glo ATP luminescence, 1 h; Potency, µM (titrated, usually from 57.5 µM), without a hit: top-dose activity change, negative = inhibition, most hits filed as inhibitors; 0.37% of 290,000 active; AID 1721
#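 In 50 mM imidazole pH 7.2 with 7 mM MgCl2, LmPK (0.1 nM) turned over PEP (0.5 mM) and ADP (0.1 mM) for 1 h at room temperature. Luciferase read-out of ATP.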
# FBPA Giardia inh = Giardia lamblia aldolase inhibition; Potency, µM (titrated, usually from 59.6 µM), without a hit: top-dose activity, negative = inhibition, hits mostly inhibitors; A8B2U2; purified Giardia FBPA; 0.71% of 290,000 active; also: nearly all actives have a fitted effect of over 55% in size
# Target sequence (A8B2U2 whole entry, looked up): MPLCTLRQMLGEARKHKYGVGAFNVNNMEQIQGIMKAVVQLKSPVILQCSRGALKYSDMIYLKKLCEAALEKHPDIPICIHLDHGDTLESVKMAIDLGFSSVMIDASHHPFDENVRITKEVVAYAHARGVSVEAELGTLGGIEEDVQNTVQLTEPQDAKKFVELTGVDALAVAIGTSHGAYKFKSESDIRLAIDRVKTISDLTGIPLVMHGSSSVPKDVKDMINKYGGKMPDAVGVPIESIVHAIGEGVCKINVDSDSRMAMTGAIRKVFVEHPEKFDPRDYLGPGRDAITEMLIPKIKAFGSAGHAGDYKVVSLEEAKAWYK
#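 Giardia FBPA (40 nM reagent) was preincubated 10 min at RT with compound (up to 57.5 uM final), then substrate plus GAPDH/TPI/NAD/arsenate coupling system with diaphorase/resazurin was added; resorufin fluorescence (525/598 nm) was read after 20 min.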
# Sm TGR inh = blocks Schistosoma mansoni thioredoxin glutathione reductase. Q962Y6. purified TGR, DTNB reduction, TNB absorbance 405 nm. Potency, µM (highest dose often 114 µM), for inactives: top-dose activity change, negative = inhibition, usual class: inhibitors. 3% of 360,000 active. AID 485364; also: nearly all actives have a fitted effect of over 60% in size
#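 Kinetic colorimetric format: TGR-catalysed, NADPH-driven DTNB reduction monitored via TNB absorbance. Enzyme dispensed at 20 nM; compound exposure 15 min at room temperature before reaction start.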
# RE007 growth inh = less growth of the S. pombe RE007 Vpr strain. S. pombe RE007 Vpr strain, BacTiter-Glo ATP luminescence, 24 h. Potency, µM (top dose mostly 92.2 µM), inactives show top-dose activity change, negative = less growth, hits mostly inhibitors. 0.21% of 360,000 active; active = well fitted falling curve with a large enough effect; inconclusive = small, poorly fitted or top-dose-only effect; inactive = no such curve, though single readings can be large or run the other way; also: nearly all actives have a fitted effect of over 50% in size
#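 Fission yeast RE007 carrying one integrated HIV-1 vpr copy, seeded at OD 0.01 in PMG+AL medium with 23 nL pinned compound. Grown 24 h at 30 degrees; viability read by BacTiter-Glo luminescence after 5 min.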
# Starred values were filed as active, the others as inactive; ? = inconclusive; . = not tested or not shown; [ ] = dose if it differs, or a comment. Only some compounds are listed: those with a hit (about 3.3% of all), similar ones and a draw of the others. Unless noted, calls follow the shape of the dose curve; as a rule, active = well fitted curve in the direction sought with a large enough effect; inconclusive = small, poorly fitted or top-dose-only effect, or another doubt; inactive = no such curve, though single readings can be large; an effect the other way counts as inactive or inconclusive. % is scaled to controls: 0 for no effect and ±100 for the full control effect; potency is read from the fitted curve at half-maximal effect.
SMILES,TbPYK inhibitor,LmPK inh,FBPA Giardia inh,Sm TGR inh,RE007 growth inh
COc1ccc(C2=NO[C@@H]3C(=O)N(c4c(C)cccc4C)C(=O)[C@H]23)cc1OC,-18%,11%,-5%,?,-13%
COc1cc(NS(=O)(=O)c2ccc(NC(=S)NC(C)=O)cc2)nc(OC)n1,-2%,.,.,.,1%
O=C(NNc1c(F)c(F)cc(F)c1F)c1ccc(Cl)nc1,9%,3%,3%,7%,49%
CCS(=O)(=O)c1ncc(Cl)c(C(=O)NCc2ccccc2)n1,2%,.,.,32µM*,.
CCC1Sc2ccccc2N(CC(=O)NCc2ccc3c(c2)OCO3)C1=O (stereo unspecified),1%,-8%,-5%,0%,5%
Cc1ccc(NC(=O)COC(=O)C2=COCCO2)c([N+](=O)[O-])c1,3%,-5%,0%,-3%,19%
O=C(CCN1CCN(c2ccccc2F)CC1)c1ccc(Br)cc1,-14%,-7%,-2%,0%,32µM*
COc1ccccc1OCc1nc2ccccc2[nH]1,6%,-17%,-13%,-2%,1%
CCC(=O)OCOc1ccc(/C=C2/CCC(CN(C)C)C2=O)cc1 (stereo unspecified),-9%,.,.,.,8.9µM*
CCOC(=O)C1=C(CNCc2ccccc2)NC(=O)NC1c1ccc(C)cc1 (stereo unspecified),0%,.,.,-27%,.
CCOCCCN(Cc1ccco1)C(=O)c1cc2c(=O)[nH]c3ccc(C)cc3c2s1,-6%,14%,1%,40µM*,-12%
O=C(c1ccncc1)N1CCC[C@@]2(CCN(c3ncccn3)C2)C1,4%,.,1%,.,.
CN1C(=O)C(=Cc2ccc(N3CCCCCC3)o2)C(=O)N(C)C1=S,?,-17%,-7%,35µM*,-14%
CCn1c2c(c(=O)n3ncc(C(=O)Nc4cccc(Cl)c4C)c13)CN(Cc1ccc(OC)cc1)CC2,?,.,.,-16%,.
O=C1c2ccccc2NC(c2ccco2)N1O (stereo unspecified),-4%,6%,?,50µM*,-1%
CCC(=O)N1CCN(c2ccc(NC(=S)NC(=O)c3cccc([N+](=O)[O-])c3)cc2)CC1,-4%,6%,-1%,10µM*,3%
COc1cccc(NC(=O)c2ccc3nsnc3c2)c1,-12%,-17%,3%,-14%,-21%
Cc1c(C(=O)N2CCN(c3ccccc3F)CC2)oc2c1C(=O)CC(C)(C)C2,1%,0%,.,0%,14%
Cc1c(C#N)c(NC(=O)CCl)n(Cc2ccccc2)c1C,1%,3%,-10%,3.2µM*,-3%
CC(=O)Nc1ccc(CC(=O)Nc2ccc3c(c2)OC2(CCCC2)O3)cc1,-11%,.,.,.,7%
COc1ccc2c(c1)CC/C(=C\C=C\c1ccccc1OC)C2=O,-9%,0%,?,28µM*,-9%
COc1cccc(CNC(=O)C(=O)NCC(c2cccs2)S(=O)(=O)c2cccs2)c1 (stereo unspecified),-1%,.,.,25µM*,.
N#CCSc1nnc(Nc2ccccc2)s1,0%,-1%,-5%,-2%,10%
CN(C1=C(N2CCOCC2)C(=O)c2ccccc2C1=O)c1ccccc1,-15%,-11%,?,25µM*,?
COc1cccc(CN(C)Cc2nc(C3CC3)no2)c1,3%,-1%,3%,5%,16%
SMILES,TbPYK inhibitor,LmPK inh,FBPA Giardia inh,Sm TGR inh,RE007 growth inh
COc1cccc(/C=N/n2c(C3CCCCC3)n[nH]c2=S)c1O,?,-19%,-8%,-23%,8%
NP(=O)(Oc1ccccc1)c1ccccc1 (stereo unspecified),-6%,.,.,.,3%
Brc1ccc(C2Nc3cccc4cccc(c34)N2)cc1,-9%,.,.,.,1%
CN1CCCN(CC(O)COCc2cccs2)CC1 (stereo unspecified),12%,1%,-4%,50µM*,0%
CCOC(=O)C1=C(C)N(c2ccc(C)cc2)C(=O)/C1=C\c1ccc(O)c(OC)c1,?,?,?,3.2µM*,-14%
CN(/N=C/c1cc(Cl)cc(Cl)c1O)C(=S)NC(C)(C)C,-3%,5%,-13%,-9%,-1%
O=c1cc[nH]c(=O)[nH]1,3%,.,.,27%,-7%[18.4 µM]
COc1ccc(-c2cc(C(=O)NCc3ccco3)c3ccccc3n2)cc1,-9%,0%,-1%,40µM*,8%
CCN(CC)c1cc(NCCO)c([N+](=O)[O-])c2nonc12,-3%,0%,-29%,-11%,-15%
CCN(CC)C(=O)CN(c1ccc(Cl)cc1)S(=O)(=O)c1ccccc1,-4%,2%,6%,-6%,-3%
CC12CCC(C(=O)N(CSC(=S)N/N=C\c3ccccc3)C1=O)C2(C)C (stereo unspecified),?,2%,13%,4.5µM*,8%
O=c1[nH]c(=O)n(CCC2=CCCCC2)c(O)c1C=NCCN1CCNCC1,-2%,-2%,1%,10µM*,1%
N#CC1=C(N)Oc2c(ccc3cccnc23)C1c1cccnc1 (stereo unspecified),59%,4%,1%,20µM*,-9%
O=S(=O)(c1ccccc1)c1nc(-c2ccco2)oc1Nc1ccccc1,-9%,1%,2%,0%,26%
O=C(COC(=O)c1cccnc1Cl)c1ccc(OC(F)F)cc1,-1%,16µM*,-1%,-2%,-10%
CCOc1ccc(-c2ccc(SCC)nn2)cc1,?,11µM*,1%,.,-8%
COCCNC(=O)CCn1nc(-c2ccc(Cl)cc2)ccc1=O,-5%,2%,-1%,9%,-19%
O=C(NCCN1CCOCC1)c1cccc(Br)c1,4%,.,.,.,-10%
Cc1cc(-c2csc(NC(=O)c3ccc(=O)n(C)n3)n2)c(C)n1CC1CCCO1 (stereo unspecified),?,-7%,?,35µM*,-4%
CC1(C)Cc2c(C#N)c(N3CCCC3)nc(-c3ccco3)c2CO1,.,-5%,-14%,3.5µM*,.
O=C(Nc1ccc(C(=O)N2CCC(N3CCCC3)CC2)cc1)c1ccc(Br)o1,-1%,.,.,25µM*,-15%
CCCN(CCC)C1CC(=O)N(Cc2ccccc2)C1=O (stereo unspecified),-9%,-1%,0%,10µM*,14µM*
COc1ccccc1-n1c(CCC(=O)O)ccc1-c1ccccc1,4%,0%,16%,28µM*,-1%
CCOc1ccc(N2C(=O)/C(=C/c3ccccc3OCC(=O)OC)N(CC(=O)OC)C2=S)cc1,-19%,5%,-3%,.,-2%
O=c1c2ccccc2nc2n1CCS2,-1%,-2%,-1%,3%,-2%
